# Source: PubChem BioAssay AID504850 (National Center for Advancing Translational Sciences (NCATS), 2011)
# The campaign covered roughly 2,300 compounds. About 1,200 (52%) were called active. Not shown: some 34% with an inconclusive outcome. Calls come from the whole dose curve; as a rule, active = well fitted inhibition curve with a large enough effect; inconclusive = small, poorly fitted or top-dose-only effect, or effect the other way; inactive = no such curve, though single readings can be large or run the other way. The set was probably picked from earlier hits. This is one part of the list.
# Assay: Confirmation screen for delayed death inhibitors of the malarial parasite plastid, 48 hour incubation; note: nearly all actives have a fitted effect of over 65% in size
# Details: P. falciparum-infected erythrocytes, luciferase growth; series mostly up to 28.7 µM
# Source text: The goal of this screen is to discover new antimalarial compounds that act by inhibiting the development of the apicoplast in the malarial parasite Plasmodium falciparum. The biochemical processes that make this organelle essential for erythrocytic stage parasites are not well understood. However, antibiotics, such as azithromycin and tetracycline, which target the apicoplast translational machinery, have a potent antimalarial effect. […] We have developed a cell-based assay that measures parasite growth based on the expression of an integrated copy of a firefly luciferase reporter. To detect small molecules that cause this "delayed death phenotype, erythrocytes infected with the luciferase-expressing parasites were incubated with compounds for either one or two generations, corresponding to 48 and 96 hours, respectively. Compounds that inhibit parasite growth in the second generation, but not the first, should be enriched in antimalarials that target the apicoplast. Growth inhibition is detected by a decrease in luciferase activity. MLPCN Grant: R21 NS059500 Assay Provider: David Fidock and Eric Ekland, Columbia University Keywords: NIH Roadmap, MLPCN, MLI, MLSMR, qHTS, NCGC, qHTS, malaria, luciferase, viability
# Four microliters of culture medium (RPMI 1640 with 0.5% w/v Albumax (GIBCO), 24 mM sodium bicarbonate and 10 ug/mL gentamycin) were dispensed by a Multi-drop Combi into white solid 1536-well plates (Grenier) and 23 nL compound was added by a pin tool. Four microliters of infected erythrocytes (2% hematocrit, 0.1% parasitemia final concentration) in culture medium were dispensed and the plates incubated for 48 hours at 37 C in 5% CO2. Two microliters of luciferase detection reagent was added and luminescence was detected by a ViewLux (PerkinElmer) reader.
# Potency is the fitted concentration of half-maximal effect.
row,Compound,Potency
1,CCn1c(=O)n(CC)c2cc(N3CCCC3)c(NC(=O)c3ccc(C)cc3)cc21,11.2 µM (active)
2,CN(C)c1cc[n+](Cc2c(Cl)cccc2Cl)cc1,2.24 µM (active)
3,CCCCN(CCCNC(=O)C1CCN(C(=O)c2cc3sccc3n2C)CC1)Cc1ccccc1,5.62 µM (active)
4,COc1ccc(C)cc1NC(=O)CSCc1ccccc1C,12.6 µM (active)
5,COc1cccc(CN(C(=O)c2ccccc2Br)C2CCS(=O)(=O)C2)c1 (stereo not drawn),15.8 µM (active)
6,Cc1c(C(=O)N2CCC(n3nccc3NC(=O)C3CC3)CC2)[nH]c2ccc(Cl)cc12,11.2 µM (active)
7,Nc1nc(N)nc(-c2cc([N+](=O)[O-])ccc2O)n1,inactive
8,C#Cc1ccc(CN2CCN(CCCc3ccccc3)C(CCO)C2)cc1 (stereo not drawn),11.2 µM (active)
9,O=C(/C=C/c1ccccc1O)c1ccco1,inactive
10,O=C(c1ccc(Br)o1)N1CCN(c2ccc3nnc(-c4ccccc4)n3n2)CC1,12.6 µM (active)
11,COc1ccc(-c2cc(-c3ccccc3)nc(SC(C)C(=O)O)c2C#N)cc1 (stereo not drawn),14.1 µM (active)
12,COc1ccccc1-c1cc(C(=O)N/N=C/c2ccc(C)o2)c2ccccc2n1,inactive
13,COc1ccc(C(=O)CSc2nnc(C3CCCCC3)n2N)c(OC)c1,8.91 µM (active)
14,Cc1cccc(N(Cc2ccccc2)C(=O)CN2C(=O)NC3(CCCCC3C)C2=O)c1 (stereo not drawn),12.6 µM (active)
15,Cc1ccc2c(c1)C1CC(C)(O2)N(c2cccc(C(=O)N3CCN(c4ccccn4)CC3)c2)C(=O)N1 (stereo not drawn),12.6 µM (active)
16,O=C(COc1ccccc1)Nc1nnc(-c2ccc(F)cc2)o1,inactive
17,COc1cccc(N2CC(C(=O)Nc3nnc(SCCC4OCCO4)s3)CC2=O)c1 (stereo not drawn),12.6 µM (active)
18,COc1ccc2[nH]cc(C(=O)CCl)c2c1,12.6 µM (active)
19,Cc1cnc(CNC(=O)c2ccc3oc(Cc4ccccc4)nc3c2)[nH]1,15.8 µM (active)
20,CC(C)n1nc(C(=O)Nc2cccc(S(=O)(=O)NCc3ccco3)c2)c2ccccc2c1=O,11.2 µM (active)

row,Compound,Potency
1,CC(SC#N)C(=O)C12CC3CC(CC(C3)C1)C2 (stereo not drawn),8.91 µM (active)
2,O=C1/C(=C/c2ccc(Cl)cc2)SC(=S)N1CCC(=O)N1CCCCC1CCO (stereo not drawn),15.8 µM (active)
3,COc1ccc2[nH]c3c(NCCN(C(C)C)C(C)C)ncnc3c2c1,5.62 µM (active)
4,COc1cnc(-c2ccccn2)nc1N(C)c1ccccc1,3.55 µM (active)
5,COc1ccc(N2CCN(C(=O)CSc3nc4cc(OC)c(OC)cc4cc3C#N)CC2)cc1,7.94 µM (active)
6,O=C1c2cc(F)ccc2-n2c1nc1ccccc1c2=O,0.178 µM (active)
7,CCN(CC)CCn1c2c(c(SCC(=O)Nc3nc4ccccc4s3)nc1=O)CCCC2,7.08 µM (active)
8,COc1cccc(/C=C2\SC(N3CCCC(C)C3)=NC2=O)c1OC (stereo not drawn),12.6 µM (active)
9,O=C(Nc1ccncc1)c1ccc(Cl)c(S(=O)(=O)N2CCCC2)c1,11.2 µM (active)
10,CCOc1ccc(C2c3[nH]c4ccccc4c3CCN2Cc2cccn2-c2ncccn2)cc1 (stereo not drawn),12.6 µM (active)
11,COc1ccc(OC)c(CNC(=O)c2ccc(C)c(NC(=O)C3=C(C)OCCS3)c2)c1,12.6 µM (active)
12,Cc1csc(NC(=O)Cc2coc3cc(C)c(C(C)C)cc23)n1,14.1 µM (active)
13,CC(=O)OC[C@H]1O[C@@H](n2ncc(=O)[nH]c2=O)[C@H](OC(C)=O)[C@@H]1OC(C)=O,inactive
14,COc1ccc(-c2nc3c(c(=O)c4ccccc4n3C)c(=O)n2Cc2ccccc2)cc1,10 µM (active)
15,Nc1nonc1-n1nnc(C(=O)N/N=C/c2cccc(Cl)c2)c1-c1ccc2c(c1)OCO2,0.126 µM (active)
16,Cc1ncc(CO)c(/C=N/NC(=S)Nc2ccc(F)cc2)c1O,12.6 µM (active)
17,COc1ccccc1/C=C/C(=O)/C=C/c1ccccc1O,1.41 µM (active)
18,C=CCC1(O)C(=O)N2C(=C1C(=O)OCC)c1ccc3ccccc3c1CC2(C)C (stereo not drawn),11.2 µM (active)
19,COc1cccc(C(=O)/C=C/c2ccc(OCC#N)c(OC)c2)c1,10 µM (active)
20,COC(=O)C(NC(=O)c1ccccc1C)(Nc1ncc(S(=O)(=O)c2ccc([N+](=O)[O-])cc2)s1)C(F)(F)F (stereo not drawn),7.94 µM (active)

row,Compound,Potency
1,Cc1ccc2nc(CNC(=O)C3CCC(=O)N(Cc4ccccc4F)C3)cn2c1 (stereo not drawn),12.6 µM (active)
2,CC(=O)c1ccccc1OCC(O)CN1CCN(C(c2ccccc2)c2ccccc2)CC1 (stereo not drawn),2.24 µM (active)
3,S=c1[nH]nc(-c2cc(-c3ccccc3)n[nH]2)n1/N=C/C(Br)=C/c1ccccc1,6.31 µM (active)
4,COc1cccc(F)c1C(C[N+](=O)[O-])c1c(N)n(C)c(=O)n(C)c1=O (stereo not drawn),5.01 µM (active)
5,O=C(Nc1cc(Cl)ccc1N1CCCC1)C1=NN(c2ccccc2)C(=O)CC1,14.1 µM (active)
6,COc1ccc(C(=O)NC(=S)N(C)C2CCCCC2)cc1,inactive
7,S=c1[nH]nc(COc2ccccc2)n1/N=C/C(Cl)=C/c1ccccc1,14.1 µM (active)
8,CCOC(=O)CSc1nc2sc3c(c2c(=O)n1C1CCCCC1)CCN(C)C3,3.16 µM (active)
9,NC(=S)Nn1c(-c2ccccc2)nc2ccccc2c1=O,inactive
10,Cn1c(/C=C/c2ccc(Cl)cc2)c([N+](=O)[O-])c(=O)n(C)c1=O,7.94 µM (active)
11,Cc1cccc(NC(=S)/N=C(\N)Nc2nc(C)c3ccccc3n2)c1,12.6 µM (active)
12,COc1ccc(-n2c(C)cc(C(=O)Cn3c(NCCO)nc4ccccc43)c2C)cc1,12.6 µM (active)
13,COCCN1CCCC(CNCc2cn(C)nc2-c2ccc(Oc3ccccc3)cc2)C1 (stereo not drawn),7.94 µM (active)
14,CN(C(=O)CN1C(=O)CCSc2ccc(S(=O)(=O)N3CCCC3)cc21)c1ccccc1,11.2 µM (active)
15,Cn1ccc(=Nc2ccc(NC(=O)c3ccc(N=c4ccn(C)c5ccc([N+](=O)[O-])cc45)cc3)cc2)cc1,0.199 µM (active)
16,Cn1c2ccccc2c(=O)c2ccc(C#Cc3ccc(N)cc3)cc21,12.6 µM (active)
17,CCCN1CCc2c(sc3nc(SCC)n(-c4ccccc4)c(=O)c23)C1,1.78 µM (active)
18,CCOc1ccc(-c2cc(C(=O)N/N=C(\C)c3cccnc3)c3ccccc3n2)c(OCC)c1,14.1 µM (active)
